The target of assay [1] is Cellular tumor antigen p53 (Homo sapiens) (UniProt P04637). The assay is described as follows: Primary qHTS for small molecule compounds that upregulate eGFP-tagged delta133p53alpha (in N-terminal) cells. (AID 2060322). Also: nearly all actives have a fitted effect of over 75% in size. Also: potency is read from the fitted curve at half-maximal effect.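 As to activation: cells pre-induced with doxycycline then dosed without doxycycline; series mostly up to about 56 µM; 0% = DMSO vehicle and 100% = reference activator.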 Conditions: NCI-H358 eGFP-delta133p53alpha fluorescence, 24 h; activation: active compounds read high. In short, it runs like this: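 NCI-H358 cells pre-induced 24 h with 10 ng/ml doxycycline for eGFP-delta133p53alpha, plated dox-free and exposed 24 h at 37C to titrated compounds. Fixed, Hoechst-stained; gated GFP peak intensity by laser scanning cytometry, normalized to DMSO (0%) and 57.5 uM 5-azacytidine (100%).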
Sequence of Cellular tumor antigen p53 (Homo sapiens) (P04637 whole entry, looked up): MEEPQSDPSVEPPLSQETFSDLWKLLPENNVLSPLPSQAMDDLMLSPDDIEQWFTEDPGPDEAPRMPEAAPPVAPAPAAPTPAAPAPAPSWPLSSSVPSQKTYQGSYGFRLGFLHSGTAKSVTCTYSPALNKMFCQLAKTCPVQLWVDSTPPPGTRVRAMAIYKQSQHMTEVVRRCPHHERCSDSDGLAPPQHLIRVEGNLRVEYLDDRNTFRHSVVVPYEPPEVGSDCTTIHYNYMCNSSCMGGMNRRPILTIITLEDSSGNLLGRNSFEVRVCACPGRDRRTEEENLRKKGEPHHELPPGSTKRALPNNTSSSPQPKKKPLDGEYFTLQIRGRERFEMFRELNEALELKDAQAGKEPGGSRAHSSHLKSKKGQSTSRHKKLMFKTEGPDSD

Assay [2] has as its target Aldehyde dehydrogenase, mitochondrial (Homo sapiens) (UniProt P05091). As to the kind of experiment: qHTS for Inhibitors of the Aldehyde Dehydrogenase Family (ALDH2) Primary screen (AID 2061308).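 Also: plate controls were vehicle for no effect and reference inhibitor for full effect; nearly all actives have a fitted effect of over 55% in size.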
In assay [3] the target is Retinaldehyde dehydrogenase 3 (Homo sapiens) (UniProt P47895). The assay is described as follows: qHTS for Inhibitors of the Aldehyde Dehydrogenase Family (ALDH1A3) Primary screen (AID 2061315).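 Also: plate controls were DMSO vehicle for no effect and reference inhibitor for full effect.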

Records with an inconclusive call do not appear. A number with no mark means an inactive call. Calls of active or inactive are those of the source. Calls follow the shape of the dose curve; as a rule, active = well fitted curve in the direction sought with a large enough effect; inconclusive = small, poorly fitted or top-dose-only effect, or another doubt; inactive = no such curve, though single readings can be large; an effect the other way counts as inactive or inconclusive.

Consider `CC(=O)OC[C@]12[C@H](OC(C)=O)[C@H](OC(=O)c3ccccc3)[C@@H]3[C@@H](OC(C)=O)[C@]1(OC3(C)C)[C@H](C)C[C@H](OC(C)=O)[C@@H]2OC(=O)c1ccccc1`, for which the activation in assay [1] is 3.05%. Also, the Potency result in assay [2] and in assay [3] was “inactive” throughout.

Regarding `COc1cc2c(c(OC)c1CC=C(C)C)C[C@H](c1ccc(O)c(CC=C(C)C)c1O)CO2`, the activation in assay [1] is -7.14%. The Potency result in assay [2] and in assay [3] was “inactive” throughout.

`CC1(CO)CC2C(O)C3=C(CC(C)(O)C2C1)C(=O)OC3` (centres undefined): the activation in assay [1] was -12.2%. The Potency entry in assay [2] and in assay [3] was “inactive” each time.

In the case of `C#C[C@]1(OC(C)=O)CC[C@H]2[C@@H]3CCC4=C[C@@H](OC(C)=O)CC[C@@H]4[C@H]3CC[C@@]21C`, the activation in assay [1] was 6.33%. For the same molecule, the Potency entry in assay [2] and in assay [3] was “inactive” throughout.

Consider `C[C@H](Oc1ccc(S(C)(=O)=O)cc1C(=O)N1CCN(c2ncc(C(F)(F)F)cc2F)CC1)C(F)(F)F`, for which, in assay [1], the activation is 4.46%. For the same molecule, the Potency result in assay [2] and in assay [3] was “inactive” each time.

Regarding `C=C(C(=O)O)[C@@H]1CC[C@H](C)[C@@H]2CC(=O)C(C)=C2C1`, the activation in assay [1] is -8.04%. Further, the Potency entry in assay [2] and in assay [3] was “inactive” throughout.

For the molecule `C[N+]1(C)[C@@H]2C[C@@H](OC(=O)C(O)(c3cccs3)c3cccs3)C[C@H]1[C@@H]1O[C@@H]12`, the activation in assay [1] is 8.63%. Besides, the Potency entry in assay [2] and in assay [3] was “inactive” in each case.

Consider `CC(=O)OCC1OC(O[C@H]2CC[C@]34C[C@]35CC(O)[C@]3(C)[C@@H]([C@H](C)CC/C=C(\C)C(=O)O)C(O)C[C@@]3(C)C5CC[C@H]4C2(C)C)C(O)C(O)C1OC1OCC(O)C(O)C1O` (some centres undefined), for which the activation in assay [1] is -13%. For the same molecule, the Potency entry in assay [2] and in assay [3] was “inactive” in each case.

As to `CC1CCN(C(=O)CC#N)CC1N(C)c1ncnc2[nH]ccc12` (centres undefined), the activation in assay [1] was 1.79%. Besides, the Potency entry in assay [2] and in assay [3] was “inactive” in each case.

On to `CC(=O)OC[C@@]12[C@H](O)C[C@]3(C)C(=CCC4[C@@]5(C)CC[C@H](O[C@@H]6O[C@H](C(=O)O)[C@@H](O[C@@H]7O[C@H](CO)[C@@H](O)[C@H](O)[C@H]7O)[C@H](O)[C@H]6O[C@@H]6O[C@H](CO)[C@@H](O)[C@H](O)[C@H]6O)[C@](C)(CO)C5CC[C@]43C)[C@@H]1CC(C)(C)[C@@H](OC(C)=O)[C@@H]2O` (some centres undefined), for which, in assay [1], the activation was -4.58%. Besides, the Potency entry in assay [2] and in assay [3] was “inactive” each time.

With `CC(C)(O)C(O)C(=O)OCc1ccc(O[C@@H]2O[C@H](CO)[C@@H](O)[C@H](O)[C@H]2O)cc1` (some centres undefined), the activation in assay [1] is 8.4%. In addition, the Potency result in assay [2] and in assay [3] was “inactive” in each case.

As to `CC1(C)COC(=O)[C@@H]1O[C@@H]1O[C@H](CO)[C@@H](O)[C@H](O)[C@H]1O`, the activation in assay [1] was -11.6%. Moreover, the Potency entry in assay [2] and in assay [3] was “inactive” throughout.

Regarding `C[C@@]1(C(=O)O)CCC[C@@]2(C)C3=CC[C@H]4C[C@@]3(CC[C@H]12)CC4(O)CO` (some centres undefined), the activation in assay [1] was -2.29%. Also, the Potency result in assay [2] and in assay [3] was “inactive” throughout.

Regarding `Cc1ccccc1-n1c([C@H](C)Nc2nc(N)nc3nc[nH]c23)nc2cccc(C)c2c1=O`, in assay [1], the activation is -15.2%. The Potency result in assay [2] and in assay [3] was “inactive” each time.

`O=C(O)Cc1cn([C@@H]2OC[C@@H](O[C@@H]3O[C@H](CO)[C@@H](O)[C@H](O)[C@H]3O)[C@H](O)[C@H]2O[C@@H]2O[C@H](CO)[C@@H](O)[C@H](O)[C@H]2O)c2ccccc12`: the activation in assay [1] is -7.63%. The Potency result in assay [2] and in assay [3] was “inactive” each time.

For `N#Cc1c[nH]c2c(C(=O)N3CCN(CCc4ccc(F)cc4)CC3)cccc12`, in assay [1], the activation is -18.8%. Also, the Potency result in assay [2] and in assay [3] was “inactive” each time.

For the molecule `CN1CCN(Cc2ccc(-c3cnc4[nH]cc(-c5ccc6[nH]ccc6c5)c4c3)cc2)CC1`, in assay [1], the Potency is 23.9 µM (active). Besides, the Potency result in assay [2] and in assay [3] was “inactive” each time.

As for `O=C(Cc1ccc(Cl)cc1)Nc1cnccc1C(=O)O`, the activation in assay [1] is -12.3%. The Potency result in assay [2] and in assay [3] was “inactive” each time.

For the molecule `COc1cc2occc2c(O[C@@H]2O[C@H](CO)[C@@H](O)[C@H](O)[C@H]2O)c1CCC(=O)O`, the activation in assay [1] is 9.16%. The Potency result in assay [2] and in assay [3] was “inactive” throughout.

`CC(=O)OC[C@H]1O[C@H](O[C@]2(CO)O[C@H](CO)[C@@H](OC(=O)/C=C/c3ccccc3)[C@@H]2O)[C@H](O)[C@@H](O)[C@@H]1O`: the activation in assay [1] was -0.763%. For the same molecule, the Potency entry in assay [2] and in assay [3] was “inactive” each time.

`Nc1c(Br)cc(Br)cc1CNC1CCC(O)CC1` (centres undefined): the activation in assay [1] was 29.7%. Moreover, the Potency entry in assay [2] and in assay [3] was “inactive” throughout.

On to `CC[N+]1(CC)CCC(=C(c2ccccc2)c2ccccc2)C1C` (centres undefined), for which, in assay [1], the activation was -5.67%. Besides, the Potency result in assay [2] and in assay [3] was “inactive” each time.

`OCC1=C[C@@H](O)[C@@H]2C=CO[C@@H](O[C@@H]3O[C@H](CO)[C@@H](O)[C@H](O)[C@H]3O)[C@H]12`: the activation in assay [1] was -32.8%. In addition, the Potency result in assay [2] and in assay [3] was “inactive” throughout.

These data come from PubChem BioAssay (NCATS).
